Compounds without any hit were thinned out: in the full panel of roughly 79,000, 15% have a hit. Values without a mark were called inactive. Calls of active or inactive are those of the source. No stated cut-off is given here; in the data, active means growth inhibition above about 70%; inactive means the rest.
Experiment: NCI Yeast Anticancer Drug Screen. Data for the sgs1 mgt1 strain (AID 161);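 further: 0% = growth of cultures given vehicle only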
Conditions: S. cerevisiae sgs1 mgt1 strain, at 50.0 µM, stronger effect = higher value
How it was run: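 Growth of a repair-deficient yeast mutant was monitored after compound treatment and expressed as inhibition relative to vehicle-treated cultures.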

**Q.** For CCCCCCCCCCc1ccc(CCCCCCCCCC)cc1, which growth inhibition is on record?
**A.** Its growth inhibition is 4.6%.

**Q.** With CCCCCCC(CC)C(N)=O (stereo not given) as the compound, how does the growth inhibition read?
**A.** The growth inhibition was -4.1%.

**Q.** Which growth inhibition does the source give for CCC1CN2CCc3cc(OC)c(OC)cc3C2CC1C#N (stereo not given) here?
**A.** Its growth inhibition is 23.8%.

**Q.** With O=C(N/N=C/c1ccc(Cl)cc1Cl)c1ccccc1 as the compound, how does the growth inhibition read?
**A.** Its growth inhibition is -2.95%.

**Q.** With N#Cc1ccc(OC(=O)Nc2cccc(Cl)c2Cl)cc1 as the compound, how does the growth inhibition read?
**A.** Its growth inhibition is 2.95%.

**Q.** Which growth inhibition does the source give for Cn1c(=O)oc2cc(C(=O)CN3CCN(Cc4ccc5c(c4)OCO5)CC3)c(Cl)cc21 here?
**A.** Its growth inhibition is 61.8%.

**Q.** For COc1cc2ccc(=O)oc2cc1O, which growth inhibition is on record?
**A.** The growth inhibition was 9.05%.

**Q.** With O=C(N/N=C\c1c[nH]c2ccccc12)N/N=C/c1c[nH]c2ccccc12 as the compound, how does the growth inhibition read?
**A.** Its growth inhibition is -7.25%.

**Q.** Which growth inhibition does the source give for CCCC(=O)c1ccc(C)cc1 here?
**A.** Its growth inhibition is -4.2%.

**Q.** For O=C(O)C1(c2ccccc2)CC1, which growth inhibition is on record?
**A.** The growth inhibition was 13.1%.

**Q.** For NCC(O)CN, which growth inhibition is on record?
**A.** The growth inhibition was -2.75%.

**Q.** With CC(=O)OC1CC2(c3ccccc3)C(=O)c3ccccc3N2O1 (stereo not given) as the compound, how does the growth inhibition read?
**A.** Its growth inhibition is -11.8%.

**Q.** With O=C(Nc1cccc2ccccc12)Oc1cccc2cccnc12 as the compound, how does the growth inhibition read?
**A.** The growth inhibition was 97.5% (active).

**Q.** With CC(C)(/C=N\O)NO as the compound, how does the growth inhibition read?
**A.** Its growth inhibition is 0.4%.

**Q.** With CC(=O)Nc1ccc(C)cc1[N+](=O)[O-] as the compound, how does the growth inhibition read?
**A.** The growth inhibition was -29.2%.

**Q.** For CN(C)C1=CC(=O)NC(c2ccccc2)C1 (stereo not given), which growth inhibition is on record?
**A.** Its growth inhibition is -10.6%.

**Q.** With COC(=O)C(Cc1ccc2c(c1)CCC2)Cc1ccc2c(c1)CCC2 as the compound, how does the growth inhibition read?
**A.** The growth inhibition was -7.4%.

**Q.** For CCC[CH2][Sn]([C]#[C][Sn]([CH2]CCC)([CH2]CCC)[CH2]CCC)([CH2]CCC)[CH2]CCC, which growth inhibition is on record?
**A.** The growth inhibition was 99.5% (active).

**Q.** Which growth inhibition does the source give for Cc1cc(/C=C2\SC(=S)NC2=O)cc(C)c1O here?
**A.** The growth inhibition was 24.6%.

**Q.** For O=C(/C(=C/c1ccccc1)N1CCOCC1)c1cccc2ccccc12, which growth inhibition is on record?
**A.** The growth inhibition was 17.1%.

**Q.** For CC(=O)/C(=C/n1c(=S)[nH]c2ccccc21)C(=O)Nc1ccc([N+](=O)[O-])cc1, which growth inhibition is on record?
**A.** The growth inhibition was -13.9%.

**Q.** With NNC(=S)N/N=C(/C(=O)Nc1cc(Cl)ccc1Cl)C1C(=O)Nc2ccccc2S1=O (stereo not given) as the compound, how does the growth inhibition read?
**A.** The growth inhibition was -5.1%.

**Q.** For N[N+]1(CCS(N)(=O)=O)CCOCC1, which growth inhibition is on record?
**A.** Its growth inhibition is -0.9%.

**Q.** For Nc1nc(N)nc(-c2ccccc2-c2nc(N)nc(N)n2)n1, which growth inhibition is on record?
**A.** Its growth inhibition is 3.45%.

**Q.** For O=C1C(Cl)C(c2ccccc2O)N1n1cnc2ccccc2c1=O (stereo not given), which growth inhibition is on record?
**A.** Its growth inhibition is -12.5%.

**Q.** With COC[C@@H](N=CN1CCc2cc(OC)c(OC)cc2C1)C(C)(C)C as the compound, how does the growth inhibition read?
**A.** Its growth inhibition is -14.6%.

**Q.** With CC(C)(C)OC(=O)C(C1NC(C(=O)O)C(C)(C)S1)N1C(=O)c2ccccc2C1=O (stereo not given) as the compound, how does the growth inhibition read?
**A.** The growth inhibition was -53.7%.

**Q.** With CCCOc1cc2c(cc1C(C)c1ccc(OC)cc1)OCO2 (stereo not given) as the compound, how does the growth inhibition read?
**A.** The growth inhibition was 15.8%.

**Q.** Which growth inhibition does the source give for COc1cc2ccc3c[n+]4ccccc4cc3c2cc1OC here?
**A.** Its growth inhibition is 19.9%.

**Q.** Which growth inhibition does the source give for CC1(C)OC(=O)c2c(cc(N3CCOCC3)oc2=O)O1 here?
**A.** Its growth inhibition is 1.35%.

**Q.** Which growth inhibition does the source give for COc1ccc(C(O)(c2ccccc2C)c2ccccc2OC)cc1 (stereo not given) here?
**A.** Its growth inhibition is 4.2%.

**Q.** With NC1=NC(=O)C(CC(=O)Nc2ccc([N+](=O)[O-])cc2[N+](=O)[O-])S1 (stereo not given) as the compound, how does the growth inhibition read?
**A.** Its growth inhibition is 2.3%.

**Q.** Which growth inhibition does the source give for CC(=O)OC(C(=O)Nc1ncccn1)c1ccccc1 (stereo not given) here?
**A.** Its growth inhibition is -5.65%.

**Q.** With CCOC(=O)C(=O)Nc1ccc2cc(OC)ccc2c1C#N as the compound, how does the growth inhibition read?
**A.** The growth inhibition was 14.8%.

**Q.** For N#C/C(N)=C(\C#N)NC=NCc1ccccc1, which growth inhibition is on record?
**A.** Its growth inhibition is 20.2%.

**Q.** For C#CCCC#C, which growth inhibition is on record?
**A.** Its growth inhibition is 8.4%.

**Q.** For COc1ccc(C(CN(C)C(C)C)OC(=O)C(c2ccccc2)c2ccccc2)cc1OC (stereo not given), which growth inhibition is on record?
**A.** Its growth inhibition is -12.6%.

**Q.** For CCCCCCCCCCCCCCCC/C(C(=O)OC)=C(/O)C(=O)OCC, which growth inhibition is on record?
**A.** Its growth inhibition is -3.65%.

**Q.** For COc1cc(C)oc(=O)c1, which growth inhibition is on record?
**A.** The growth inhibition was -2.45%.

**Q.** For COc1cc2c(c(Cl)c1OC)CCN(C)CC2c1ccccc1 (stereo not given), which growth inhibition is on record?
**A.** The growth inhibition was -13.9%.

Experiment: NCI Yeast Anticancer Drug Screen. Data for the cln2 rad14 strain (AID 165);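 further: 0% = growth equal to vehicle treated cultures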
Conditions: S. cerevisiae cln2 rad14 strain, at 50.0 µM, stronger effect = higher value
How it was run: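 Strain: cln2 rad14 yeast, altered in cell cycle control and DNA damage repair. Read-out: growth inhibition vs vehicle.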

**Q.** Which growth inhibition does the source give for CCCCCCCCCCc1ccc(CCCCCCCCCC)cc1 here?
**A.** Its growth inhibition is -4.55%.

**Q.** For CCCCCCC(CC)C(N)=O (stereo not given), which growth inhibition is on record?
**A.** The growth inhibition was -7.8%.

**Q.** For CCC1CN2CCc3cc(OC)c(OC)cc3C2CC1C#N (stereo not given), which growth inhibition is on record?
**A.** Its growth inhibition is 21.1%.

**Q.** Which growth inhibition does the source give for O=C(N/N=C/c1ccc(Cl)cc1Cl)c1ccccc1 here?
**A.** The growth inhibition was -5.1%.

**Q.** Which growth inhibition does the source give for N#Cc1ccc(OC(=O)Nc2cccc(Cl)c2Cl)cc1 here?
**A.** The growth inhibition was 15.7%.

**Q.** For Cn1c(=O)oc2cc(C(=O)CN3CCN(Cc4ccc5c(c4)OCO5)CC3)c(Cl)cc21, which growth inhibition is on record?
**A.** Its growth inhibition is 26.1%.

**Q.** Which growth inhibition does the source give for COc1cc2ccc(=O)oc2cc1O here?
**A.** Its growth inhibition is 19.4%.

**Q.** For O=C(N/N=C\c1c[nH]c2ccccc12)N/N=C/c1c[nH]c2ccccc12, which growth inhibition is on record?
**A.** Its growth inhibition is -11.2%.

**Q.** With CCCC(=O)c1ccc(C)cc1 as the compound, how does the growth inhibition read?
**A.** Its growth inhibition is 13.5%.

**Q.** With O=C(O)C1(c2ccccc2)CC1 as the compound, how does the growth inhibition read?
**A.** The growth inhibition was 2.45%.

**Q.** Which growth inhibition does the source give for NCC(O)CN here?
**A.** The growth inhibition was -8.2%.

**Q.** Which growth inhibition does the source give for CC(=O)OC1CC2(c3ccccc3)C(=O)c3ccccc3N2O1 (stereo not given) here?
**A.** The growth inhibition was -12.7%.

**Q.** With O=C(Nc1cccc2ccccc12)Oc1cccc2cccnc12 as the compound, how does the growth inhibition read?
**A.** The growth inhibition was 94% (active).

**Q.** Which growth inhibition does the source give for CC(C)(/C=N\O)NO here?
**A.** Its growth inhibition is 13.6%.

**Q.** With CC(=O)Nc1ccc(C)cc1[N+](=O)[O-] as the compound, how does the growth inhibition read?
**A.** Its growth inhibition is -29.9%.

**Q.** For CN(C)C1=CC(=O)NC(c2ccccc2)C1 (stereo not given), which growth inhibition is on record?
**A.** Its growth inhibition is -14.2%.

**Q.** For COC(=O)C(Cc1ccc2c(c1)CCC2)Cc1ccc2c(c1)CCC2, which growth inhibition is on record?
**A.** Its growth inhibition is -41.6%.

**Q.** For CCC[CH2][Sn]([C]#[C][Sn]([CH2]CCC)([CH2]CCC)[CH2]CCC)([CH2]CCC)[CH2]CCC, which growth inhibition is on record?
**A.** The growth inhibition was 99.2% (active).

**Q.** For Cc1cc(/C=C2\SC(=S)NC2=O)cc(C)c1O, which growth inhibition is on record?
**A.** Its growth inhibition is 13.1%.

**Q.** Which growth inhibition does the source give for O=C(/C(=C/c1ccccc1)N1CCOCC1)c1cccc2ccccc12 here?
**A.** Its growth inhibition is 14.7%.

**Q.** With CC(=O)/C(=C/n1c(=S)[nH]c2ccccc21)C(=O)Nc1ccc([N+](=O)[O-])cc1 as the compound, how does the growth inhibition read?
**A.** The growth inhibition was -8.9%.

**Q.** Which growth inhibition does the source give for NNC(=S)N/N=C(/C(=O)Nc1cc(Cl)ccc1Cl)C1C(=O)Nc2ccccc2S1=O (stereo not given) here?
**A.** The growth inhibition was -28.6%.

**Q.** For N[N+]1(CCS(N)(=O)=O)CCOCC1, which growth inhibition is on record?
**A.** Its growth inhibition is -31.2%.

**Q.** With Nc1nc(N)nc(-c2ccccc2-c2nc(N)nc(N)n2)n1 as the compound, how does the growth inhibition read?
**A.** The growth inhibition was -18%.

**Q.** Which growth inhibition does the source give for O=C1C(Cl)C(c2ccccc2O)N1n1cnc2ccccc2c1=O (stereo not given) here?
**A.** Its growth inhibition is -9.5%.

**Q.** Which growth inhibition does the source give for COC[C@@H](N=CN1CCc2cc(OC)c(OC)cc2C1)C(C)(C)C here?
**A.** The growth inhibition was 13%.

**Q.** With CC(C)(C)OC(=O)C(C1NC(C(=O)O)C(C)(C)S1)N1C(=O)c2ccccc2C1=O (stereo not given) as the compound, how does the growth inhibition read?
**A.** Its growth inhibition is -42.1%.

**Q.** For CCCOc1cc2c(cc1C(C)c1ccc(OC)cc1)OCO2 (stereo not given), which growth inhibition is on record?
**A.** The growth inhibition was -1.9%.

**Q.** With COc1cc2ccc3c[n+]4ccccc4cc3c2cc1OC as the compound, how does the growth inhibition read?
**A.** The growth inhibition was 19.4%.

**Q.** For CC1(C)OC(=O)c2c(cc(N3CCOCC3)oc2=O)O1, which growth inhibition is on record?
**A.** The growth inhibition was 9.55%.

**Q.** For COc1ccc(C(O)(c2ccccc2C)c2ccccc2OC)cc1 (stereo not given), which growth inhibition is on record?
**A.** Its growth inhibition is -10.8%.

**Q.** For NC1=NC(=O)C(CC(=O)Nc2ccc([N+](=O)[O-])cc2[N+](=O)[O-])S1 (stereo not given), which growth inhibition is on record?
**A.** Its growth inhibition is 3.3%.

**Q.** With CC(=O)OC(C(=O)Nc1ncccn1)c1ccccc1 (stereo not given) as the compound, how does the growth inhibition read?
**A.** Its growth inhibition is 11.4%.

**Q.** Which growth inhibition does the source give for CCOC(=O)C(=O)Nc1ccc2cc(OC)ccc2c1C#N here?
**A.** Its growth inhibition is 35.2%.

**Q.** For N#C/C(N)=C(\C#N)NC=NCc1ccccc1, which growth inhibition is on record?
**A.** Its growth inhibition is 2.3%.

**Q.** For C#CCCC#C, which growth inhibition is on record?
**A.** Its growth inhibition is 6%.

**Q.** With COc1ccc(C(CN(C)C(C)C)OC(=O)C(c2ccccc2)c2ccccc2)cc1OC (stereo not given) as the compound, how does the growth inhibition read?
**A.** Its growth inhibition is -8.25%.

**Q.** With CCCCCCCCCCCCCCCC/C(C(=O)OC)=C(/O)C(=O)OCC as the compound, how does the growth inhibition read?
**A.** The growth inhibition was -67%.

**Q.** For COc1cc(C)oc(=O)c1, which growth inhibition is on record?
**A.** The growth inhibition was -16.6%.

**Q.** With COc1cc2c(c(Cl)c1OC)CCN(C)CC2c1ccccc1 (stereo not given) as the compound, how does the growth inhibition read?
**A.** Its growth inhibition is -9.5%.

Source: PubChem BioAssay (NCI)
